# Assay results from PubChem BioAssay (NCATS).
# Where “and” joins values, the source holds several entries; their conditions need not be identical. Equal entries are not always repeated. Records with an inconclusive call do not appear. Where a call stands in place of a potency, no number is given. Calls of active or inactive are those of the source. Unless noted, calls follow the shape of the dose curve; as a rule, active = well fitted curve in the direction sought with a large enough effect; inconclusive = small, poorly fitted or top-dose-only effect, or another doubt; inactive = no such curve, though single readings can be large; an effect the other way counts as inactive or inconclusive.
# What was measured:
# [1] = qHTS assay for measurement of the activity of small molecule inhibitors on Zika virus induced Caspase-3 activity in human astrocytoma cells (AID 1224859)
# In short: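 Human SNB-19 astrocytoma cells in RPMI 1640 with 10% FBS receive compound one hour ahead of Zika virus at 2 FFU/cell. After 6 h infection, caspase-3/7 activity is detected by Caspase-Glo luminescence.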
# [2] = P-glycoprotein substrates identified in KB-3-1 adenocarcinoma cell line, qHTS therapeutic library screen (AID 1346986); also: nearly all actives have a fitted effect of over 60% in size;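 also: potency is read from the fitted curve at half-maximal effect; potency is for cytotoxicity meaning loss of cell viability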
# In short: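 72 h cell-killing screen, 500 cells/well, CellTiter-Glo luminescence. Paired lines KB-3-1/KB-8-5-11; P-gp dependence checked by tariquidar co-treatment and HEK-293 MDR-19 versus empty-vector cells.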
# [3] = P-glycoprotein substrates identified in KB-8-5-11 adenocarcinoma cell line, qHTS therapeutic library screen (AID 1346987); also: nearly all actives have a fitted effect of over 65% in size; also: potency is read from the fitted curve at half-maximal effect
# In short: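 Luminescence from CellTiter-Glo, read 5 min after addition, quantified survival of KB-8-5-11 (P-gp-overexpressing) cells exposed to compounds for 72 h. AC50 was derived from concentration-response curves.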
# [4] = NS1 protein of Zika virus - qHTS assay to identify small molecule inhibitors in human HEK 293 cells (AID 1347053); also: nearly all actives have a fitted effect of over 55% in size; also: potency is read from the fitted curve at half-maximal effect
# In short: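 In this cell-based screen, HEK 293 cultures received compound for one hour before Zika MR766 at MOI = 0.5. NS1 was quantified 24 hours later by TR-FRET, normalized to virus-free wells and infected wells.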
# [5] = qHTS of pediatric cancer cell lines to identify multiple opportunities for drug repurposing: Primary screen for TC32 cells (AID 1347089); also: nearly all actives have a fitted effect of over 60% in size; also: potency is read from the fitted curve at half-maximal effect
# In short: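 A viability screen of TC32 cells was run over 48 h, with primary MIPE doses spanning 0.78 nM–46 µM and NPC doses 0.59 nM–46 µM. ATP luminescence (CellTiter-Glo) served as the read-out.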
# [6] = qHTS of pediatric cancer cell lines to identify multiple opportunities for drug repurposing: Primary screen for DAOY cells (AID 1347090); also: nearly all actives have a fitted effect of over 55% in size; also: potency is read from the fitted curve at half-maximal effect
# In short: (§1)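 Eight- or eleven-point concentration series, 48 h treatment at 37 degrees C in growth media; readout CellTiter-Glo luminescence. Potency and efficacy were taken from the concentration-response curves.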
# [7] = qHTS assay to identify small molecule inhibitors of chordoma cells - UCH-2 (AID 1259356); also: series mostly up to about 46 µM
# [8] = target: Atrial natriuretic peptide receptor 1 (Homo sapiens) (UniProt P16066); assay: Natriuretic polypeptide receptor (hNpr1) antagonism - Pilot screen (AID 1347049; calls by dose curve;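 also: HEK293 cells with hNpr1 and GloSensor cGMP luciferase stimulated by 0.1 nM hNppA; agonist-evoked cGMP luminescence read 20 min after hNppA addition; series mostly up to about 58 µM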)
# Sequence of Atrial natriuretic peptide receptor 1 (Homo sapiens) (P16066 whole entry, looked up): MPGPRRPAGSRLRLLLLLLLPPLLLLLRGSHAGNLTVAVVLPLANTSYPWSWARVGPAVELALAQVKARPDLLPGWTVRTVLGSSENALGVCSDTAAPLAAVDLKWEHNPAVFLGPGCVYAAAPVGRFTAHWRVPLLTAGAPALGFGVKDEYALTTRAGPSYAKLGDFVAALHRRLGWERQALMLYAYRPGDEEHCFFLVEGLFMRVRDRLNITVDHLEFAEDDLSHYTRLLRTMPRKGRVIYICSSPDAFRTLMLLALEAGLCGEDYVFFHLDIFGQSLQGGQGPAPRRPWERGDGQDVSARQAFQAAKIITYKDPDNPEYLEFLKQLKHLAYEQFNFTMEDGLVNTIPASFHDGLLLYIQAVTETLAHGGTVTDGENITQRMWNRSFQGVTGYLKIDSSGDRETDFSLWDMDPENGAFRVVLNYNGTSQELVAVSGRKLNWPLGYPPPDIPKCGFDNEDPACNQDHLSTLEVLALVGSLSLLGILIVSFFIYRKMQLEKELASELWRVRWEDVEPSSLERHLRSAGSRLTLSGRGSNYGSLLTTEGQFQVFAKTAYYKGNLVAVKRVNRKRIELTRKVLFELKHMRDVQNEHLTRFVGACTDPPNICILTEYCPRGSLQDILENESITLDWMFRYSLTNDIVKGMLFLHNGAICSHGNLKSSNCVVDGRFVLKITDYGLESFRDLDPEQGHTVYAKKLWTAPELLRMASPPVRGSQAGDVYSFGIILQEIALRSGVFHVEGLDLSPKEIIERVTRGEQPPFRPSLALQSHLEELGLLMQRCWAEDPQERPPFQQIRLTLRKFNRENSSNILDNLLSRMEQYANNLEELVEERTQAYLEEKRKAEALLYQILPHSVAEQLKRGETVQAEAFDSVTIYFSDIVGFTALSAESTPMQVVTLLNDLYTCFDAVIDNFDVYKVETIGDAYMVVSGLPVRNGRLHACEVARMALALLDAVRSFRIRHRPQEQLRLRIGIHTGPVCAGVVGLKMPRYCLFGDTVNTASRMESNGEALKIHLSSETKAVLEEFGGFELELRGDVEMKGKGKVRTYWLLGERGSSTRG
# In short: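 Cells expressing receptor plus cGMP biosensor are seeded and incubated overnight at 37C, then loaded with GloSensor reagent (2% final) at room temperature for 2 h. Library compounds go on for 30 min. A pre-read precedes agonist (hNppA, 0.1 nM final) and a 20-min readout.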
# [9] = target: Atrial natriuretic peptide receptor 2 (Homo sapiens) (UniProt P20594); assay: Natriuretic polypeptide receptor (hNpr2) antagonism - Pilot subtype selectivity assay (AID 1347050; calls by dose curve)
# Sequence of Atrial natriuretic peptide receptor 2 (Homo sapiens) (P20594 whole entry, looked up): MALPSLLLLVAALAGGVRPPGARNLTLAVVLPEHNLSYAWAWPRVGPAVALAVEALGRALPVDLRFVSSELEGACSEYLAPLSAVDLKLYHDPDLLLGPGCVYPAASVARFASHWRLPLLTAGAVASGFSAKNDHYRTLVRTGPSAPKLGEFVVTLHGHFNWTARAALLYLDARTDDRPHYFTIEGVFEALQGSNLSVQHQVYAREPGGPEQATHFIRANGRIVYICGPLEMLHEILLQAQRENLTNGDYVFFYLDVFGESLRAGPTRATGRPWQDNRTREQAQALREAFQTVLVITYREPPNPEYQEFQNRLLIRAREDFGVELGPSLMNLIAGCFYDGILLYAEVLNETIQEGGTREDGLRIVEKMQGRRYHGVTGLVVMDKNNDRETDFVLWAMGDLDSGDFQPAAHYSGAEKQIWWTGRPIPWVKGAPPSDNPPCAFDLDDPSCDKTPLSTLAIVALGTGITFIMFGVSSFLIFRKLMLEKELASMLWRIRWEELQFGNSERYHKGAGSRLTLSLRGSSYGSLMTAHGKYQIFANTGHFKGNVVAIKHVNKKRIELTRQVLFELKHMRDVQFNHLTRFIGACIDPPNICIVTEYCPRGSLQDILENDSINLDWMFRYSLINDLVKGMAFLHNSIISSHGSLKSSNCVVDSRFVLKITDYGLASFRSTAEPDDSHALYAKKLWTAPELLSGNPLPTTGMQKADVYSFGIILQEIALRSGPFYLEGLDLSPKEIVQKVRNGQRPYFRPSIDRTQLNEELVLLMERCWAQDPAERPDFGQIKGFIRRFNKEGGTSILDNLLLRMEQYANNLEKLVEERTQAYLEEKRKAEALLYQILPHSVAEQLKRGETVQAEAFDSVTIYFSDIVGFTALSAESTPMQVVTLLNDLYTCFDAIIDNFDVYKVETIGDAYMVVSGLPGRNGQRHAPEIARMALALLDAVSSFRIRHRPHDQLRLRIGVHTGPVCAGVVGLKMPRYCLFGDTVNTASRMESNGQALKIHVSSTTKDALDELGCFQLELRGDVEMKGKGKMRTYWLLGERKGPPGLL
# In short: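 Read-out: GloSensor luminescence (CCD imager), baseline vs post-stimulation. HEK293 cells expressing hNpr2; compounds pre-incubated 30-50 min at ambient temperature; hNppC 1 nM final, 20 min.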
# [10] = target: T1, Tyrosine-protein phosphatase non-receptor type substrate 1 (Homo sapiens) + Leukocyte surface antigen CD47 (Homo sapiens) (UniProt P78324+Q08722); assay: CD47-SIRPalpha protein protein interaction - LANCE assay qHTS validation (AID 1347057; active = well fitted curve in the direction sought with a large enough effect in the signal ratio, with a control signal flat, not every such curve was filed as active; the % refers to the signal ratio; also: series mostly up to about 38 µM)
# T1 sequence (P78324 whole entry, looked up, the tested form may be a part): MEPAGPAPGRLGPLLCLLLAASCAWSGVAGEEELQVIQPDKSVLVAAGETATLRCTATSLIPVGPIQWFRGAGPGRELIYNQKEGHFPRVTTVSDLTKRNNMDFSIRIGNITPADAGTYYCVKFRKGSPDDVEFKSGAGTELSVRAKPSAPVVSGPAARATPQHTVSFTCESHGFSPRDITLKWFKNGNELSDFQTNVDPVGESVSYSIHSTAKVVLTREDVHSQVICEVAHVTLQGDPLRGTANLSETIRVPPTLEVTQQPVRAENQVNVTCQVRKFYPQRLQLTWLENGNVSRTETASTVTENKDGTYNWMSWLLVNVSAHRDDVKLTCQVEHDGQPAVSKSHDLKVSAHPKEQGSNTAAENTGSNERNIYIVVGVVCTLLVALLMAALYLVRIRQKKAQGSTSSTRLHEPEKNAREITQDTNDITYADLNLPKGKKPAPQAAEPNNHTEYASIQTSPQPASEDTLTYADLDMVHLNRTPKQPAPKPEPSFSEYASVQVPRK
# T1 sequence (Q08722 whole entry, looked up, the tested form may be a part): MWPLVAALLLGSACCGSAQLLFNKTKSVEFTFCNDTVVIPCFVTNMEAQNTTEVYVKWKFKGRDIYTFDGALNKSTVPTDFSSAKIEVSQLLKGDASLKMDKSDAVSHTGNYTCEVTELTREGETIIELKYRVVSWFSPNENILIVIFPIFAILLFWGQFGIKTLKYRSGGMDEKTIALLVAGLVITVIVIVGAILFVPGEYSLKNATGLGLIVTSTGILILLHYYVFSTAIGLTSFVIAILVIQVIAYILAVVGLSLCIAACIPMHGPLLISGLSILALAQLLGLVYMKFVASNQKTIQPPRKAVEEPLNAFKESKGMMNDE
# In short: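 Inhibition of soluble CD47/SIRPalpha ectodomain association by titrated compounds, measured as 665/615 nm time-resolved FRET ratio after sequential 30 min room-temperature incubations.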
# [11] = target: T1, Tyrosine-protein phosphatase non-receptor type substrate 1 (Homo sapiens) + Leukocyte surface antigen CD47 (Homo sapiens); assay: CD47-SIRPalpha protein protein interaction - HTRF assay qHTS validation (AID 1347058; active = well fitted curve in the direction sought with a large enough effect in the signal ratio, not every such curve was filed as active; the % refers to the signal ratio; also: series mostly up to about 38 µM)
# In short: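 Soluble extracellular domains (6His-CD47, Avi-tag-biotinylated SIRPalpha) in PBS pH 7.4 with 0.05% IGEPAL CA-630. Compounds were preincubated 30 min at RT with CD47 and anti-His-Eu, then SIRPalpha and SAV-XL665 were added. TR-FRET 665/615 ratio.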
# [12] = target: T1, Tyrosine-protein phosphatase non-receptor type substrate 1 (Homo sapiens) + Leukocyte surface antigen CD47 (Homo sapiens); assay: CD47-SIRPalpha protein protein interaction - Alpha assay qHTS validation (AID 1347059);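 also: bead proximity luminescence from CD47 binding SIRPalpha after compound preincubation with SIRPalpha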
# In short: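 In PBS (pH 7.4) with 0.05% IGEPAL CA-630, compound is preincubated with biotin-Avi-SIRPalpha ectodomain before His-CD47 ectodomain and affinity beads are added. Light-protected room-temperature incubations; AlphaScreen readout.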
# [13] = target: Parathyroid hormone/parathyroid hormone-related peptide receptor (Homo sapiens) (UniProt Q03431); assay: qHTS for PTHR1 Agonists: Optimization Screen against the NCGC LOPAC library (AID 1347079);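 also: GloSensor cAMP luminescence in HEK-293 GP2 cells expressing human PTHR1 with IBMX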
# Sequence of Parathyroid hormone/parathyroid hormone-related peptide receptor (Homo sapiens) (Q03431 whole entry, looked up): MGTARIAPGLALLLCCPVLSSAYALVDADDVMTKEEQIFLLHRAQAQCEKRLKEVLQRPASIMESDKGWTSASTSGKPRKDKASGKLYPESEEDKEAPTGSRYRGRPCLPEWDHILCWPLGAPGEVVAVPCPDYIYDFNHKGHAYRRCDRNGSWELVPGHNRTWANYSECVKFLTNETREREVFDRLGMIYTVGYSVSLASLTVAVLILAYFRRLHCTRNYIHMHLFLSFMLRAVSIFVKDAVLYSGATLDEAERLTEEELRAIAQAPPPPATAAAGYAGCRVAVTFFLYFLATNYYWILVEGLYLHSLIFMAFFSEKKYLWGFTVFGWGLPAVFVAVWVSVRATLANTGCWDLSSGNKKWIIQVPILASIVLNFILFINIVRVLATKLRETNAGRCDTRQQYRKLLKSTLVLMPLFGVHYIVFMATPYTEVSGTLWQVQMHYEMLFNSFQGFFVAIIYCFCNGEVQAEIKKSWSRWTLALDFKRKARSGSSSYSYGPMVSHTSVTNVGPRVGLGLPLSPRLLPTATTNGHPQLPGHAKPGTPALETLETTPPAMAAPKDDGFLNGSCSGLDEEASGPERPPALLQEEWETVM
# In short: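 HEK-293 GP2 cells, PTHR1 + GloSensor cAMP; 3000 cells/well, o/n. Luciferin + IBMX 0.5mM each (stock), 1 hr 37C. Cpd titration, 1 hr 37C. Lum after 15 min RT. Ctrl M-PTH(1-15) top 10uM.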
# [14] = qHTS of pediatric cancer cell lines to identify multiple opportunities for drug repurposing: Primary screen for SJ-GBM2 cells (AID 1347091); also: potency is read from the fitted curve at half-maximal effect
# In short: as §1
# [15] = Natriuretic polypeptide receptor (hNpr1) antagonism - Pilot counterscreen GloSensor control cell line (AID 1347045; calls by dose curve; also: series mostly up to about 38 µM)
# In short: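 Cells were first seeded and incubated overnight at 37C, then loaded with 2% GloSensor substrate for 2 h. Compounds were added for 30 min at room temperature, followed by a baseline read, 50 uM SNP and a final read after 20 min.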
# [16] = Identifying Small Molecule Inhibitors of Pancreatic Cancer Stem Cells (Panc1, Spheroid) (AID 1259359); conditions: Panc1 spheroid cancer stem cell viability;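 also: potency is read from the fitted curve at half-maximal effect; compound exposure lasted 48 h before reading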
# In short: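 Viability is scored by CellTiter-Glo luminescence 48 h after dosing, expressed as percent activity against vehicle and no-cell references. Spheroid formats rely on cells cultured 14 days in stem cell media beforehand.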
compound,measurement,setting,value
CC[C@@H]1C=C(C)C[C@H](C)C[C@H](OC)[C@H]2O[C@@](O)(C(=O)C(=O)N3CCCC[C@@H]3C(=O)O[C@H](C(C)=C[C@@H]3CC[C@H](Cl)[C@H](OC)C3)[C@H](C)[C@@H](O)CC1=O)[C@H](C)C[C@H]2OC,Potency,[1],inactive
same,Potency,[2],inactive
same,Potency,[3],inactive
same,Potency,[4],23500 nM (active)
same,Potency,[5],inactive
same,Potency,[6],inactive
CC(=O)O[C@]1(C(C)=O)CC[C@H]2[C@@H]3C=C(Cl)C4=CC(=O)[C@@H]5C[C@@H]5[C@]4(C)[C@H]3CC[C@@]21C,Potency,[1],inactive
same,outcome,[7],inactive
same,outcome,[8],inactive
same,outcome,[9],inactive
same,Potency,[4],inactive
same,outcome,[10],inactive
same,outcome,[11],inactive
same,outcome,[12],inactive
same,outcome,[13],inactive
same,Potency,[5],inactive
same,Potency,[14],inactive
O=C(O)Cc1cccc2ccccc12,Potency,[1],inactive
same,outcome,[7],inactive
same,Potency,[3],inactive
same,Potency,[4],inactive
same,Potency,[5],inactive
same,Potency,[6],inactive
same,Potency,[14],inactive
C[C@@H](O)[C@H]1C(=O)N2C(C(=O)O)=C(S[C@@H]3CN[C@H](C(=O)N(C)C)C3)[C@H](C)[C@H]12,Potency,[1],inactive
same,outcome,[7],inactive
same,Potency,[3],inactive
same,Potency,[4],inactive
same,Potency,[5],inactive
same,Potency,[6],inactive
same,Potency,[14],inactive
COc1ccc(-c2nc(N3CCOCC3)c3sc(CN(C)c4ncc(C(=O)NO)cn4)cc3n2)cn1,Potency,[1],inactive
same,Potency,[2],164 nM (active)
same,Potency,[3],20.9 nM (active) and 231 nM (active)
same,Potency,[5],41.5 nM (active)
same,Potency,[6],11.8 nM (active)
same,Potency,[14],6.6 nM (active)
CC/C(=C(\c1ccccc1)c1ccc(OCCN(C)C)cc1)c1ccccc1,Potency,[1],inactive
same,outcome,[7],inactive
same,outcome,[8],inactive
same,outcome,[9],inactive
same,Potency,[4],inactive
same,outcome,[13],inactive
same,Potency,[6],inactive
OC[C@H]1O[C@@H](Oc2cc(O)cc(C=Cc3ccc(O)cc3)c2)[C@H](O)[C@@H](O)[C@H]1O,Potency,[1],inactive
same,Potency,[2],inactive
same,Potency,[3],inactive
same,Potency,[4],inactive
same,Potency,[5],inactive
same,Potency,[14],inactive
O=C1NC(=O)C(=Cc2ccc3c(c2)OC(F)(F)O3)S1,Potency,[1],inactive
same,Potency,[3],inactive
same,Potency,[4],inactive
same,Potency,[5],inactive
same,Potency,[6],23500 nM (active)
CC(C)(C)c1ccc(C(O)CCCN2CCC(C(O)(c3ccccc3)c3ccccc3)CC2)cc1 (stereo unspecified),Potency,[1],inactive
same,outcome,[7],inactive
same,Potency,[3],13 µM (active) and 18.4 µM (active)
same,outcome,[9],inactive
same,Potency,[4],inactive
same,outcome,[10],inactive
same,outcome,[11],inactive
same,outcome,[12],inactive
same,outcome,[13],inactive
same,Potency,[5],inactive
same,Potency,[6],inactive
same,Potency,[14],inactive
Clc1ccc(Cn2c(CN3CCCC3)nc3ccccc32)cc1,Potency,[1],inactive
same,outcome,[7],inactive
same,Potency,[15],inactive
same,outcome,[8],inactive
same,Potency,[4],inactive
same,outcome,[10],inactive
same,outcome,[11],inactive
same,outcome,[12],inactive
same,outcome,[13],inactive
same,Potency,[6],inactive
same,Potency,[14],inactive
CCCCC1C(=O)N(c2ccccc2)N(c2ccccc2)C1=O,Potency,[1],inactive
same,outcome,[7],inactive
same,Potency,[3],inactive
same,outcome,[8],inactive
same,outcome,[9],inactive
same,Potency,[4],inactive
same,outcome,[13],inactive
same,Potency,[5],inactive
same,Potency,[6],inactive
same,Potency,[14],inactive
O=c1[nH]cnc2c1ncn2[C@H]1CC[C@@H](CO)O1,Potency,[1],inactive
same,outcome,[7],inactive
same,Potency,[3],inactive
same,Potency,[4],inactive
same,Potency,[5],inactive
same,Potency,[6],inactive
CC1(C)CCC[C@@]2(C)[C@@H]1CC[C@@]1(C)OC(=O)C[C@H]21,Potency,[1],inactive
same,Potency,[3],inactive
same,Potency,[4],inactive
same,Potency,[5],inactive
same,Potency,[6],inactive
COc1cc(NC(=O)c2ccc(-c3ccc(Cl)cc3)o2)cc(OC)c1,Potency,[1],inactive
same,Potency,[3],inactive
same,Potency,[4],inactive
same,Potency,[5],inactive
same,Potency,[6],2960 nM (active)
Cc1ccc(Nc2cc(-c3cccc(N4C(=O)c5ccccc5C4=O)c3)ncn2)cc1NS(C)(=O)=O,Potency,[1],inactive
same,Potency,[2],inactive
same,Potency,[3],inactive
same,Potency,[5],inactive
same,Potency,[14],inactive
CS(=O)c1ccc(-c2nc(-c3ccc(F)cc3)c(-c3ccncc3)[nH]2)cc1 (stereo unspecified),Potency,[1],inactive
same,Potency,[2],inactive
same,Potency,[3],inactive
same,Potency,[5],inactive
same,Potency,[6],inactive
same,Potency,[14],42900 nM (active)
O=c1cc(-c2cccc3c2Sc2ccccc2S3)oc(N2CCOCC2)c1,Potency,[1],inactive
same,Potency,[2],inactive
same,Potency,[3],inactive
same,Potency,[5],inactive
same,Potency,[14],inactive
CO[C@H]1C[C@@H]2CC[C@@H](C)[C@@](O)(O2)C(=O)C(=O)N2CCCC[C@@H]2C(=O)O[C@H]([C@H](C)C[C@@H]2CC[C@H](OCCO)[C@H](OC)C2)CC(=O)[C@H](C)C=C(C)[C@@H](O)[C@@H](OC)C(=O)[C@H](C)C[C@H](C)C=CC=CC=C1C,Potency,[1],inactive
same,Potency,[16],26400 nM (active)
same,Potency,[3],3.32 µM (active)
same,Potency,[5],3300 nM (active)
same,Potency,[6],inactive
N#Cc1ccc(NC(=O)Nc2ccccc2Br)c2n[nH]nc12,Potency,[1],inactive
same,Potency,[3],inactive
same,Potency,[4],inactive
same,Potency,[5],inactive
same,Potency,[6],inactive
CON=C(C(=O)N[C@@H]1C(=O)N2C(C(=O)OCOC(=O)C(C)(C)C)=C(C=Cc3scnc3C)CS[C@H]12)c1csc(N)n1,Potency,[1],inactive
same,Potency,[3],inactive
same,Potency,[4],inactive
same,Potency,[5],inactive
same,Potency,[6],inactive
same,Potency,[14],inactive
C[N+](C)(C)CCCCCC[N+](C)(C)C,Potency,[1],inactive
same,outcome,[7],inactive
same,Potency,[15],inactive
same,outcome,[8],inactive
same,outcome,[9],inactive
same,Potency,[4],inactive
same,outcome,[10],inactive
same,outcome,[11],inactive
same,outcome,[12],inactive
same,outcome,[13],inactive
same,Potency,[5],inactive
same,Potency,[6],inactive
same,Potency,[14],inactive
COc1ncc(-c2ccc3nccc(-c4ccnnc4)c3c2)cc1NS(=O)(=O)c1ccc(F)cc1F,Potency,[1],inactive
same,Potency,[16],7.4 nM (active)
same,Potency,[3],2.96 µM (active) and 29.1 nM (active)
same,Potency,[4],41.8 nM (active)
same,Potency,[5],2.6 nM (active)
same,Potency,[6],4690 nM (active)
same,Potency,[14],1 nM (active)
